Results: PMC7862700, “An all-to-all approach to the identification of sequence-specific readers for epigenetic DNA modifications on cytosine”

Experiments:
Assay in all cases: DAPPL (digital affinity profiling via proximity ligation, sequencing); 10 mM Tris-HCl pH 7.5, 50 mM NaCl, 1 mM DTT, 4% glycerol, room temperature, 30 min; GST-TFs on glutathione beads, 16-mer random dsDNA library, 0.1% formaldehyde crosslink after washing; high values mean tight binding
Conditions in all cases: protein: recombinant; tags: N-terminal GST; dsDNA, one strand shown
FEV = target: T1, FEV (Homo sapiens, UniProt Q99581 1-238)
T1 sequence: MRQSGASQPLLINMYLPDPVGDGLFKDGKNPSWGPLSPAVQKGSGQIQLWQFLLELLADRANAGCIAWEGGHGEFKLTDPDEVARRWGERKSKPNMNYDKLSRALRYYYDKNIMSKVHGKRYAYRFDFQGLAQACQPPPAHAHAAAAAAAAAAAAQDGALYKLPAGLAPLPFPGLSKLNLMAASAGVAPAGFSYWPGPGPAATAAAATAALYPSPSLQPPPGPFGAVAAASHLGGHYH
How it was run: (§1)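 GST fusions of human transcription factors were expressed in yeast and captured with glutathione beads. Once given DNA barcodes and pooled alongside a tag-only sample, they were incubated for 30 min at room temperature with 200 nmole of a random double-stranded 16-mer DNA library in Tris/NaCl/DTT/glycerol buffer, then washed, crosslinked (0.1% formaldehyde), proximity-ligated, PCR-amplified and sequenced on an Illumina NextSeq500. The binding signal of each hexamer is its read frequency for a factor divided by its frequency for the tag-only sample.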

ETV5 = ETV5 (Homo sapiens, UniProt P41161 1-510)
How it was run: as §1

ELF3 = target: T2, ELF3 (Homo sapiens, UniProt P78545 1-371)
T2 sequence: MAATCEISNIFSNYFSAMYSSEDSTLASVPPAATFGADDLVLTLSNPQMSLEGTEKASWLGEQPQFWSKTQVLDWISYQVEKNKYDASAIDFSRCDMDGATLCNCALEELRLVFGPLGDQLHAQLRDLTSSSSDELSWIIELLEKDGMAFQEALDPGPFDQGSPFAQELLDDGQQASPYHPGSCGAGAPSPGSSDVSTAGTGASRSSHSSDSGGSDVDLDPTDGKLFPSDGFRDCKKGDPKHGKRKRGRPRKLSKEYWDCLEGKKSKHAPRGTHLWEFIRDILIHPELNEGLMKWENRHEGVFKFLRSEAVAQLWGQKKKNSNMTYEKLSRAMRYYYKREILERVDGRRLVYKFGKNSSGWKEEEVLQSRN
How it was run: as §1

SPDEF = target: T3, SPDEF (Homo sapiens, UniProt O95238 1-335)
T3 sequence: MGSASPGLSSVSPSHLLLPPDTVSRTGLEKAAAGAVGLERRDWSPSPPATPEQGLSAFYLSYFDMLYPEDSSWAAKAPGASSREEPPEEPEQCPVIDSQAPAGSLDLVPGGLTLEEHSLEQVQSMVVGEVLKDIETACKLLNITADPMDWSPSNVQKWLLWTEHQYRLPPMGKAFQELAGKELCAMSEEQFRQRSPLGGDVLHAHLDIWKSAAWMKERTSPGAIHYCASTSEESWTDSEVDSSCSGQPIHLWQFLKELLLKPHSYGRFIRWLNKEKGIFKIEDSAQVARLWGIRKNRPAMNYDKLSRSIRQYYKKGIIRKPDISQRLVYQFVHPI
How it was run: as §1

ETV7 = target: T4, ETV7 (Homo sapiens, UniProt Q9Y603 1-341)
T4 sequence: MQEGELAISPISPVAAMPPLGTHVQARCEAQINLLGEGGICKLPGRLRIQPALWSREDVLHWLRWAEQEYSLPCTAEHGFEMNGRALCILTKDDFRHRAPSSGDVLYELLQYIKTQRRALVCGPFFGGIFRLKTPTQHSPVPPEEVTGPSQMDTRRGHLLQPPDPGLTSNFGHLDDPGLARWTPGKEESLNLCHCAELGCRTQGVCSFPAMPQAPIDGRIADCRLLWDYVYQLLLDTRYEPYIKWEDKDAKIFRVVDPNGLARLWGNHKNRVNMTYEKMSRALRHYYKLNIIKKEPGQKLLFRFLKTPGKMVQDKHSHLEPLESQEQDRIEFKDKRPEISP
How it was run: as §1

GABPA = target: T5, GABPA (Homo sapiens, UniProt Q06546 1-454)
T5 sequence: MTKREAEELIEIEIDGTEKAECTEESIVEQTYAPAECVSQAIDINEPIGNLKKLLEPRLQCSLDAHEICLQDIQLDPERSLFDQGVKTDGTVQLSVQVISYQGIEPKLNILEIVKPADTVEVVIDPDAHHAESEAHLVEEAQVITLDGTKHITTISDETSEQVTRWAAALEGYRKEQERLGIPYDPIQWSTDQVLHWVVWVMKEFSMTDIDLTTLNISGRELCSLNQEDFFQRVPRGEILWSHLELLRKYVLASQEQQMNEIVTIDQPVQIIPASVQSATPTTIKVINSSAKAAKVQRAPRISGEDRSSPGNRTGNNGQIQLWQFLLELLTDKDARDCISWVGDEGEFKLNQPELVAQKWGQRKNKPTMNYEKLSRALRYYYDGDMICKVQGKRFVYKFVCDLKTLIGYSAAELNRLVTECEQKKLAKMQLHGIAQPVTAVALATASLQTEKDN
How it was run: as §1

ERG = target: T6, ERG (Homo sapiens, UniProt P11308 1-479)
T6 sequence: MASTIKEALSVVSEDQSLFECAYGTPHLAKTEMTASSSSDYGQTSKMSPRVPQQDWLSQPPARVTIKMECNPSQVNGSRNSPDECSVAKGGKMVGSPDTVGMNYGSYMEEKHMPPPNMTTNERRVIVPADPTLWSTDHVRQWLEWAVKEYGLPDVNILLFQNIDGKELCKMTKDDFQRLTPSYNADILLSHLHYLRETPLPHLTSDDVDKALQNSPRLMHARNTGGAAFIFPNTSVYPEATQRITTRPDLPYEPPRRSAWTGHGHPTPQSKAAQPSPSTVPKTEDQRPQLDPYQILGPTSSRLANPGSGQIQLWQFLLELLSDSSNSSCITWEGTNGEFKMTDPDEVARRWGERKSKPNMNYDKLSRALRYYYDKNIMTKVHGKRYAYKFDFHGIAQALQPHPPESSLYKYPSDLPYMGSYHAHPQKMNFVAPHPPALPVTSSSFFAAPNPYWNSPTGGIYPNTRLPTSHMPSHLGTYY
How it was run: as §1

ELF1 = ELF1 (Homo sapiens, UniProt P32519 1-619)
How it was run: as §1

EHF = target: T7, EHF (Homo sapiens, UniProt Q9NZC4 1-300)
T7 sequence: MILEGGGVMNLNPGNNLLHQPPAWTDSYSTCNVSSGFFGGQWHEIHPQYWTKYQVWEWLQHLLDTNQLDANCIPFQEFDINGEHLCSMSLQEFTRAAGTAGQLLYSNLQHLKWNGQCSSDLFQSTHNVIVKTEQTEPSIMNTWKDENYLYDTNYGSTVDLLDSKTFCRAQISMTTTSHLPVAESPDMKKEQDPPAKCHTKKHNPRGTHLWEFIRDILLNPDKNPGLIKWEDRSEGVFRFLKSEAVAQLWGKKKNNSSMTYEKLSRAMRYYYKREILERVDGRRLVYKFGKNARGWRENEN
How it was run: as §1

SPIB = SPIB (Homo sapiens, UniProt Q01892 1-262)
How it was run: as §1

ELK3 = target: T8, ELK3 (Homo sapiens, UniProt P41970 1-407)
T8 sequence: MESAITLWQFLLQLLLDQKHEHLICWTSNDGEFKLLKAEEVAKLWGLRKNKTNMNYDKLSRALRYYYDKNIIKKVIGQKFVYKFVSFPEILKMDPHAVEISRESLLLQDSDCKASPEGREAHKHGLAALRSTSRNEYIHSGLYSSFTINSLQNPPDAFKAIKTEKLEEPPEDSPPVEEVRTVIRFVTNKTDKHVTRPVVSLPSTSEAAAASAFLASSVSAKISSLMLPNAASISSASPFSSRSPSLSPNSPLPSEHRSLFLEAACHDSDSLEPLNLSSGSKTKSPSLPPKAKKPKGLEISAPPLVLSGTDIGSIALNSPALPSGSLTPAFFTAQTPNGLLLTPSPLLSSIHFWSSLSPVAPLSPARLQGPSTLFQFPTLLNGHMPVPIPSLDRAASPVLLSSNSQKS
How it was run: as §1

ELF4 = ELF4 (Homo sapiens, UniProt Q99607 1-663)
How it was run: as §1

ETV1 = ETV1 (Homo sapiens, UniProt P50549 1-477)
How it was run: as §1

ETV3L = target: T9, ETV3L (Homo sapiens, UniProt Q6ZN32 1-361)
T9 sequence: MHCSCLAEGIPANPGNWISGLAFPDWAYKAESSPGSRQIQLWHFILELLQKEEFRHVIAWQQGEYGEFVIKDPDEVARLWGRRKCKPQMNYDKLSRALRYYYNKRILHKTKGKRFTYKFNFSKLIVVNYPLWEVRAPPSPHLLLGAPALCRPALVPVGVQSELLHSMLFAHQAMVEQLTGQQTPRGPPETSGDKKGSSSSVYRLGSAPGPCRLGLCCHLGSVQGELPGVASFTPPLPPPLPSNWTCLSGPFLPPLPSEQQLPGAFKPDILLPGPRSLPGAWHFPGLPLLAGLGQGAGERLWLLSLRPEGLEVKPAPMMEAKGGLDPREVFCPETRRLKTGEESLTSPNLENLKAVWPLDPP
How it was run: as §1

ETS2 = target: T10, ETS2 (Homo sapiens, UniProt P15036 1-469)
T10 sequence: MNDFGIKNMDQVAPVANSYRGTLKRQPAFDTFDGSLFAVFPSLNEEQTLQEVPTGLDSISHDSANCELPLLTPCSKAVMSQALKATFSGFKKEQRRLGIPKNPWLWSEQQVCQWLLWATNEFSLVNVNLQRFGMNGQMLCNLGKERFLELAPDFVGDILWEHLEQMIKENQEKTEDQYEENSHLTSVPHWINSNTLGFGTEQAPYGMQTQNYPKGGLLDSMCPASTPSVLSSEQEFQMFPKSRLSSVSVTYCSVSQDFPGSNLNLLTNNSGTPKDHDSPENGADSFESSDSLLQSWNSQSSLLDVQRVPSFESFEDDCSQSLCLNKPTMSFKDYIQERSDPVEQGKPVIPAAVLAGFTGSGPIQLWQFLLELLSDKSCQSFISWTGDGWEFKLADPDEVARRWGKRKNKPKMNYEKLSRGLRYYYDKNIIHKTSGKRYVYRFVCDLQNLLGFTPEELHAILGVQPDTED
How it was run: as §1

Chain of ETV5 (P41161 whole entry): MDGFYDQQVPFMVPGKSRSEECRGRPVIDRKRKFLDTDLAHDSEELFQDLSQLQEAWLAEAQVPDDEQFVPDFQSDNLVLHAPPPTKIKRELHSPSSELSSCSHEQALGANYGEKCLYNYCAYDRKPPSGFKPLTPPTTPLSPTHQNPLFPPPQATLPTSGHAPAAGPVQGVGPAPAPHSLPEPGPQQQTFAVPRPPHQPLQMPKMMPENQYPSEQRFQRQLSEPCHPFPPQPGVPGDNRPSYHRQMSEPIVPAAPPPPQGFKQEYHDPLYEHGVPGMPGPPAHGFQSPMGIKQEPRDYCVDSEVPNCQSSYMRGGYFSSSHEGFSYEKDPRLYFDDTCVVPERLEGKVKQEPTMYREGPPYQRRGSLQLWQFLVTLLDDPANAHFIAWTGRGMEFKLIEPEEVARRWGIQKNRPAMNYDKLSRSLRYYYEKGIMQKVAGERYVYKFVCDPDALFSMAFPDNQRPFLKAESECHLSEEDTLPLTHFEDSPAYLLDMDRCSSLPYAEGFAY
Chain of ELF4 (Q99607 whole entry): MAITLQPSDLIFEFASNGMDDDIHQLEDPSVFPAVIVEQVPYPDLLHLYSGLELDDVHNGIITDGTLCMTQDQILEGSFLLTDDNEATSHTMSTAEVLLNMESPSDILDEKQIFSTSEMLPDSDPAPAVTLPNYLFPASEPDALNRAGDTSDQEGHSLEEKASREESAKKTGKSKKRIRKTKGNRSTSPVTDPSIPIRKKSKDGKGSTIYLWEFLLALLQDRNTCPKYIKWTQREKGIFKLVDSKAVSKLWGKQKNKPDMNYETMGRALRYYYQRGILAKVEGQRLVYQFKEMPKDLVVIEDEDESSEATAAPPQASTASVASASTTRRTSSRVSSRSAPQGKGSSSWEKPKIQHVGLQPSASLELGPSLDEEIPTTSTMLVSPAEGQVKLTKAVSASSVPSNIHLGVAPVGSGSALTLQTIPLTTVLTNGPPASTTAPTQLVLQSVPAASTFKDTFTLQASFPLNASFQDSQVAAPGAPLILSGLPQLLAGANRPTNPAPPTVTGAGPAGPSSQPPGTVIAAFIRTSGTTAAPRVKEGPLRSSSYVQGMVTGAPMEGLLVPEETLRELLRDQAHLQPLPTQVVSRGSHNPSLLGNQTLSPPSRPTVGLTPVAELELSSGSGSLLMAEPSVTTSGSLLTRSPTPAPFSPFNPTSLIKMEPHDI
Chain of ETV1 (P50549 whole entry): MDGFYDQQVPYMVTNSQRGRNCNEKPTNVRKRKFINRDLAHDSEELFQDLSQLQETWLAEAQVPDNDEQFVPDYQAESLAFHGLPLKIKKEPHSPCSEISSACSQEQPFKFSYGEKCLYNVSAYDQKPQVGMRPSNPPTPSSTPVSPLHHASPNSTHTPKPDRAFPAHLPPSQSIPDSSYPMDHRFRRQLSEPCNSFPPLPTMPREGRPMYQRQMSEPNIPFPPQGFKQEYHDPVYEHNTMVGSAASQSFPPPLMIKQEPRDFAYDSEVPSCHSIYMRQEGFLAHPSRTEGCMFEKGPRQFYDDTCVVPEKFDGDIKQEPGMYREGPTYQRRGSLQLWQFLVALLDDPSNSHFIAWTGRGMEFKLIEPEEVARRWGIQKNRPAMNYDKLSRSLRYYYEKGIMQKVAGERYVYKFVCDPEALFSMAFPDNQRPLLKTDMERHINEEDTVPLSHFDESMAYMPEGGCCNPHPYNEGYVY
Chain of SPIB (Q01892 whole entry): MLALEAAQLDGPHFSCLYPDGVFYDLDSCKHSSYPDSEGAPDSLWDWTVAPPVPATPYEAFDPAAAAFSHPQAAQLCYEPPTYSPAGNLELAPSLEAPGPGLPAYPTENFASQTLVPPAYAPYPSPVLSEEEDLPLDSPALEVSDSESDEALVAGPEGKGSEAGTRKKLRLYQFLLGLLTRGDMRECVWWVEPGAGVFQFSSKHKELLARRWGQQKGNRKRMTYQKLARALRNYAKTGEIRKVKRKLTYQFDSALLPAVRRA
Chain of ELF1 (P32519 whole entry): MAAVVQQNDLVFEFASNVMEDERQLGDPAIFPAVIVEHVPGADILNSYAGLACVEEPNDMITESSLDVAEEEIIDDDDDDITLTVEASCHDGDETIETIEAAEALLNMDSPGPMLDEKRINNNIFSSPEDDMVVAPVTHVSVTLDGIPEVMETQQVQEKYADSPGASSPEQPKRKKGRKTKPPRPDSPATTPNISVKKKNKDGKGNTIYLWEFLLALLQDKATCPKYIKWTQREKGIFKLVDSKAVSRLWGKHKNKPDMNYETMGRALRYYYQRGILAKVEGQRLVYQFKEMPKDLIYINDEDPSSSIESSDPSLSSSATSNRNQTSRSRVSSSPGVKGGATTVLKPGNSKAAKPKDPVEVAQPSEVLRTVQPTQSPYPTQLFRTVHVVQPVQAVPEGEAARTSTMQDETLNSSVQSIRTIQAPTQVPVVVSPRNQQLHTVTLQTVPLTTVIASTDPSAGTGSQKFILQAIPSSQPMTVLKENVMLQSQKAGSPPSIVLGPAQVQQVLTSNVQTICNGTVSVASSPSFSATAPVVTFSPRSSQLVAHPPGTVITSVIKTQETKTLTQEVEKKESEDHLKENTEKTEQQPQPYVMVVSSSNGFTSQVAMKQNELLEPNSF

With TGACGG the binding signal (FEV) was 1.06 fold enrichment (6-mer frequency, TF over GST control), the binding signal (ETV5) was 1.04 fold enrichment (6-mer frequency, TF over GST control) and the binding signal (ELF3) was 1.06 fold enrichment (6-mer frequency, TF over GST control). The binding signal (SPDEF) was 1.06 fold enrichment (6-mer frequency, TF over GST control) and the binding signal (ETV7) was 1.02 fold enrichment (6-mer frequency, TF over GST control).
With AGAAAA the binding signal (GABPA) was 1.03 fold enrichment (6-mer frequency, TF over GST control), the binding signal (ERG) was 1.02 fold enrichment (6-mer frequency, TF over GST control) and the binding signal (ELF1) was 1.02 fold enrichment (6-mer frequency, TF over GST control). For the same sequence, the binding signal (EHF) was 1.02 fold enrichment (6-mer frequency, TF over GST control), the binding signal (SPIB) was 1.08 fold enrichment (6-mer frequency, TF over GST control) and the binding signal (ELK3) was 1 fold enrichment (6-mer frequency, TF over GST control). For the same sequence, the binding signal (ETV5) was 1.02 fold enrichment (6-mer frequency, TF over GST control), the binding signal (ELF4) was 1.04 fold enrichment (6-mer frequency, TF over GST control) and the binding signal (ETV1) was 1.05 fold enrichment (6-mer frequency, TF over GST control). The binding signal (ETV3L) was 1 fold enrichment (6-mer frequency, TF over GST control), the binding signal (ETS2) was 1.09 fold enrichment (6-mer frequency, TF over GST control) and the binding signal (ETV7) was 1.04 fold enrichment (6-mer frequency, TF over GST control).
